In PubChem BioAssay AID652017 (The Scripps Research Institute Molecular Screening Center, 2013) one finds activation data, which are given here for 90 compounds.

The campaign covered roughly 370,000 compounds. About 3,800 (1%) were called active. The sample holds actives, similar compounds and a random draw of the others, so the mix is not that of the screen. A number with no mark means an inactive call. Rule as the data show it: active = activation above about 7.8%; inactive = the rest.

The assay is described as follows: SMARCA2 (BRM) function activators, primary screen, cell-based, luminescence, high throughput (AID 652017).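 Also: 0% = vehicle wells and 100% = reference activator wells.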 As to conditions: MG213 cells, MMTV-luciferase reporter, dexamethasone, overnight; at 9.1 µM; hits give high values. (In general: In a reporter assay the amount or activity of a reporter protein is the signal.)
Regarding `O=S(=O)(c1ccc(F)cc1)n1ccc(-c2cnc(-c3ccccc3)s2)n1`, the activation is 0.36%. Take `Cc1cc(O)ccc1NC1=CC(=O)CC(C)(C)C1`: the activation was -2.49%. Turning to `O=C(c1cc(-c2ccccc2O)on1)N1CCCC1`, the activation was 8.63% (active). For the compound `Cc1cccc(C(=O)N2CCN(S(=O)(=O)N3CCCCC3)CC2)c1`, the activation was 3.31%.

Consider `CC(C)(C)NC(=O)C(CCc1ccccc1)n1c(=O)c(-c2ccccc2)nc2ccccc21` (stereo not given), for which the activation is 17.1% (active).

For `COc1cccc(CNC(=O)[C@H]2CCCN2C(=O)[C@H]2CCCN2C(=O)C2CCCCC2)c1`, the activation was -3.87%. Regarding `CC1CCCCN1C(=S)NCc1ccccc1` (stereo not given), the activation is 8.25% (active). For `CCOc1ccc(OCc2cccc(C(=O)N(CC)CC)c2)cc1`, the activation was 6.12%. Consider `O=C(c1cc(C2CCCCN2S(=O)(=O)c2ccccc2)on1)N1CCOCC1` (stereo not given), for which the activation is -0.23%. For `COc1ccc(C(=O)OCCN(C)C2CN(Cc3cn(Cc4cccc(C)c4)nn3)S(=O)(=O)C2)cc1OC` (stereo not given), the activation was -0.46%. With `COC(=O)c1ccc(/C=N/N2C(C)CCCC2C)cc1` (stereo not given), the activation was -1.42%. `Cc1cc(=O)[nH]c(SCC(=O)Nc2ccc(F)cc2F)n1`: the activation was -4.89%.

As for `COC(=O)[C@]12C[C@H](CC(=O)N3CCN(C(=O)C4CC4)CC3)C(=O)N(CCC3=CCCCC3)C1=C[C@H](C(C)C)O[C@@H]2C1CC1`, the activation was 0.49%. The figure for `CC(C)Cc1nnc(NC(=O)CCNC(=O)c2ccccc2Cl)s1` is 9.18% (active). As for `CCC(=O)Nc1ccc2nn(-c3ccc(F)cc3)nc2c1`, the activation is 9.02% (active). The figure for `Cc1cc(NS(=O)(=O)c2ccc(NC(=O)CSc3nnc(-c4ccc(C(C)(C)C)cc4)n3Cc3ccco3)cc2)nc(C)n1` is -2%; for `CCCCC(CC)CNC(=O)CCCCn1c(=O)[nH]c2ccsc2c1=O` (stereo not given) it is -1.68%; for `COc1ccc(-n2c(SCC(=O)Nc3ccc(C)c(Cl)c3)nc3ccccc3c2=O)cc1` it is -5.45%. As for `COc1ccc(S(=O)(=O)N2CCOCC2)cc1NC(=O)Cc1coc2cc(C)ccc12`, the activation was -0.89%.

Take `O=C(NC1CCCC1)C1CSCCS(=O)(=O)N1Cc1ccccc1` (stereo not given): the activation was -0.49%. The figure for `CCOC(=O)[C@]12CCCC=C1N(CCCOC)C(=O)[C@@H]2CC(=O)N1CCOCC1` is -2.55%; for `CCC(C)(C)c1ccc(Oc2ccc(NC(=O)COC(=O)C3=COCCO3)cc2)cc1` it is -10.1%; for `O=C(c1c[nH]c2ccccc12)N1CCC(Oc2cccnc2)CC1` it is 3.83%.

As to `Cc1cc(NC(=O)CSCc2nc(-c3cccc(Cl)c3)oc2C)no1`, the activation is -4.35%.

For `Fc1ccc(/C=N/Nc2nc(-c3cccnc3)nc3ccccc23)cc1`, the activation was 11.3% (active). The figure for `C=CCN1[C@H](CC(C)C)COc2cccc(N3CCCC3)c2S1(=O)=O` is -1.47%; for `CC(=O)Nc1cccc(-c2cc(NC(C)=O)c3ncc(-c4ccccc4)n3c2)c1` it is -12.2%; for `COC(=O)[C@]12C[C@H](CC(=O)NCC34CC5CC(CC(C5)C3)C4)C(=O)N(Cc3ccc(Cl)cc3Cl)C1=C[C@H](COCc1ccccc1)O[C@@H]2C` it is -1.25%. With `COC(=O)c1cccc(Cn2ccc3ccc(-c4ccc5ccn(C(=O)C6CCCCC6)c5c4)cc32)c1`, the activation is -0.58%. In the case of `O=C(CCNS(=O)(=O)c1ccccc1)NCCCc1ccccc1`, the activation is -1.66%. Take `COc1cccc(CNC(=O)C2CCCN(c3nc4ccccc4o3)C2)c1OC` (stereo not given): the activation is -3.99%.

Take `CCOC(=O)[C@]12CCCCC/C=C\1N(Cc1ccc(OC)cc1)C(=O)[C@H]2CC(=O)NCCCN1CCCC1=O`: the activation is -2.38%. The figure for `CC1(C)CC(=O)C=C(NCCCNC2CCCCC2)C1` is 10.6% (active). Turning to `Cc1cc(C)c2nc3nc(C)cc(C)c3c(N)c2c1`, the activation was 22.7% (active).

Consider `COc1cc(OC)cc(-c2cc3ccc(F)cc3cn2)c1`, for which the activation is 7.74%.

Turning to `O=C(CSc1nc2ccccc2c(=O)n1-c1ccccc1F)N1CCOCC1`, the activation is -2.52%. As for `Cn1nnnc1NCc1ccc(Cl)c(Cl)c1`, the activation is -0.94%. Consider `O=C(NCCS(=O)(=O)NCc1ccc(Cl)cc1)c1ccccc1`, for which the activation is -0.89%. As to `COc1ccc2oc(N)c(C=O)c(=O)c2c1`, the activation was 0.14%. The figure for `CC(C)CCNC(=O)c1ccc2c(Cl)c3c(nc2c1)CCC3` is 10.7% (active); for `O=C(NC1=NCCS1)c1ccc(Cl)s1` it is 3.86%.

Regarding `COc1c(O)cc2oc(-c3ccc(O)c(O)c3)cc(=O)c2c1O`, the activation is 8.25% (active).

Turning to `Cc1ccc(S(=O)(=O)N(CC(=O)Nc2cccc([N+](=O)[O-])c2)Cc2ccc(Cl)cc2)cc1`, the activation is -2.5%.

Consider `CCC(=O)c1c[nH]c(C(=O)NCC2CCCO2)c1` (stereo not given), for which the activation was 1.33%. As to `COc1cccc(C(=O)Nc2nc3ccc(S(C)(=O)=O)cc3s2)c1`, the activation is 8.68% (active).

As to `CCc1c(C)nc2c(-c3ccccc3)c(C)nn2c1Nc1ccc(NC(C)=O)cc1`, the activation is -0.14%. In the case of `CNC(=O)CN1C(=O)NC(c2ccccc2)(c2ccccc2)C1=O`, the activation is -2.01%. As for `CCCCn1c(SCC(=O)NCC2CCCO2)nc2ccc(N3CCOCC3)cc2c1=O` (stereo not given), the activation was -3.78%. Regarding `COC(=O)c1ccccc1-n1cc(COC(=O)NCCc2ccccc2)nn1`, the activation was -2.76%. On to `O=C(Cn1nc(CNc2ccc(Cl)cc2)[n+]2c1CCCCC2)c1ccc(Cl)cc1`, for which the activation is -6.64%. `CCOC(=O)[C@@]12CCC3=C1N(CCC3)C(=O)[C@H](CC(=O)N1CCN(C(=O)c3ccco3)CC1)C2`: the activation was -0.99%. Take `COC(=O)CCC(=O)N1CCCC(CO)(Cc2ccccc2)C1` (stereo not given): the activation was 3.15%. Regarding `COc1ccccc1C(=O)NCCC(=O)NC1=NCCS1`, the activation was -1.3%. For the compound `CC(=O)Cn1ncc(N2CCOCC2)c(Br)c1=O`, the activation is -2.3%.

On to `Cc1ccc(C(=O)NNC(=O)c2cccs2)cc1`, for which the activation was 9.31% (active). On to `CC[C@@H](CCC(=O)N(c1ccccc1)c1ccccc1)C1CC1`, for which the activation is -5.25%. In the case of `Cc1ccsc1-c1nc(CSCC(=O)NCCN2CCCC2)c(C)o1`, the activation is 8.31% (active). On to `O=C(NCc1ccco1)C1CCCN(S(=O)(=O)c2ccc(Cl)s2)C1` (stereo not given), for which the activation was -1.17%.

Regarding `COc1ccc(-n2c(SCC(=O)Nc3ccccc3-c3ccccc3)nnc2-c2cccnc2)cc1`, the activation was -4.88%. Turning to `CCC1CO/C(=C(\C(=C(Cl)Cl)N2CCOCC2)[N+](=O)[O-])N1` (stereo not given), the activation was -2.15%. `N#Cc1cccc(NC(=O)COC(=O)c2ccccc2C(=O)c2ccc(Cl)c([N+](=O)[O-])c2)c1`: the activation is 6.3%.

`COc1ccc(-c2cc(C(=O)NC(Cc3c[nH]c4ccccc34)C(=O)O)c(C)o2)cc1OC` (stereo not given): the activation is 3.58%. In the case of `O=C(CSc1nc2ccccc2o1)N1CCN(c2ccc(Cl)cc2)CC1`, the activation was -2.94%. In the case of `C=CCOc1ccc(Cl)cc1CNCCCN1CCOCC1`, the activation is -1.83%.

`Cc1ccn(CCC(=O)N2c3ccccc3CC2C)n1` (stereo not given): the activation is -2.39%.

On to `CC(=O)Nc1ccc(OC[C@@H](O)CN2CCC(C(O)(c3ccccc3)c3ccccc3)CC2)cc1`, for which the activation was -1.46%. In the case of `CC(OC(=O)c1cc2ccccc2o1)C(=O)Nc1ccc(N2CCOCC2)cc1` (stereo not given), the activation was -1.72%. The figure for `COc1ccccc1OCCNC(=O)CCNC(=O)c1ccccc1Cl` is 0.37%; for `COc1ccc(C(CNC(=O)c2ccc(NS(=O)(=O)c3ccc(F)c(C)c3)cc2)N(C)C)cc1` (stereo not given) it is -1.05%. In the case of `Cc1cccc(NC(=S)N2CCC(c3nc4ccccc4s3)CC2)c1`, the activation was -2.82%. For the compound `COc1ccc(CCN2C(=O)CC(N3CCC(C(N)=O)CC3)C2=O)cc1OC` (stereo not given), the activation was -1.41%. Consider `Cc1ccc(S(=O)(=O)NCc2nc3ccccc3c(=O)n2N)cc1`, for which the activation was -5.01%. As to `COc1ccc(-c2csc(Cc3nc(O)cs3)n2)cc1`, the activation is 16.8% (active). For the compound `CC(C)CNS(=O)(=O)CC1NCCc2ccccc21` (stereo not given), the activation was -3.17%. Take `CCOC(=O)C(C)n1cnc2c(nnn2-c2ccc(F)cc2)c1=O` (stereo not given): the activation was 0.38%.

With `O=C(NCc1ccc(Cl)cc1)C1CCCN(c2nc3ccccc3o2)C1` (stereo not given), the activation is -7.39%. As for `CCC(NC(=O)C1C2C=CC3(CN(Cc4ccccc4)C(=O)C13)O2)c1ccccc1` (stereo not given), the activation is -1.92%. Consider `CCCc1cc(=O)oc2c(C)c(OC(C)C(=O)NCC(O)c3ccccc3)ccc12` (stereo not given), for which the activation is -0.91%. For the compound `CN(C)c1nc(NN)nc(Nc2ccc(F)cc2)n1`, the activation is -0.18%. Turning to `O=C(CN1CCC(NC(=O)NCc2ccccc2)CC1)Nc1ccc2c(c1)OCCO2`, the activation is 0.31%. As for `Cc1noc(C)c1S(=O)(=O)N(C)C[C@H]1Oc2c(NC(=O)Nc3ccc4c(c3)OCO4)cccc2C(=O)N([C@H](C)CO)C[C@@H]1C`, the activation was 8.33% (active). For `N#CCC[C@H]1CC[C@]2(CCCN(Cc3ccc(Cl)cc3)C2)O1`, the activation was -3.04%. As to `Cc1ccsc1C(=O)N/N=C/c1ccc([N+](=O)[O-])cc1`, the activation was 11.6% (active).

For the compound `C=C1C(=O)[C@]23C[C@H]1CCC2[C@@]1(C)C(C[C@@H]3O)[C@](C)(C(=O)O)CC[C@@H]1O` (stereo not given in full), the activation is 28.1% (active). In the case of `COC(=O)Cc1nnn2c1[C@H](C)[C@H](c1ccccc1[N+](=O)[O-])OCC2`, the activation is 9.58% (active). On to `COc1ccc(/C=C/C(=O)Nc2ccc(C34CC5CC(CC(O)(C5)C3)C4)cc2)cc1OC`, for which the activation is 9.95% (active).

Regarding `COC(=O)[C@@]12CCCCC=C1N(CCc1ccc(Cl)cc1)C(=O)[C@H]2CC(=O)NCc1ccc(OC)c(OC)c1`, the activation is -0.41%. Take `O=C(O)c1ccccc1-c1ccccc1C(=O)NCCc1ccccc1`: the activation is 1.35%.

Turning to `CS(=O)(=O)c1ccc(C(=O)NNC(=O)c2cccs2)cc1`, the activation was -1.1%.

Turning to `O=C(Nc1cccc([N+](=O)[O-])c1)c1ccc2c(c1)OCO2`, the activation was 8.1% (active).
